Results published in PubChem BioAssay (EPA / NIEHS).
Calls of active or inactive are those of the source. The calls were made as follows: active = hit-call score of the fitted dose curve at least 0.9, where 1 is the maximum; inactive = score below 0.9.

Experiments:
Conditions in all cases: mRNA level, 48 h; actives raise or lower the signal
[1] = read-out: Hypoxia-inducible factor 1-alpha (Homo sapiens) (UniProt Q16665); assay: LTEA_HepaRG_HIF1A: Life Technologies and Expression Analysis (LTEA) Assay for Hypoxia-inducible factor 1 (HIF1A) Trancription factor using HepaRG (AID 2283503)
Summary of the method: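 Gain- or loss-of-signal HIF1A mRNA changes are fitted against a DMSO baseline. HepaRG cultures receive eight concentrations, highest 100 uM, for 48 h in serum-free induction medium with 0.5% DMSO.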

[2] = read-out: 3-Hydroxy-3-Methylglutaryl-CoA Synthase 2 (HMGCS2), HMGCS2 (gene 3158); assay: LTEA_HepaRG_HMGCS2: Life Technologies and Expression Analysis (LTEA) Assay for 3-Hydroxy-3-Methylglutaryl-CoA Synthase 2 (HMGCS2) using HepaRG (AID 2283504)
Summary of the method: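 Readout is HMGCS2 transcript by qRT-PCR, housekeeping-normalised (ACTB/GAPDH/POLR2A) and fitted bidirectionally against 0.5% DMSO. Differentiated HepaRG cells received chemicals 48 h, duplicate wells, eight half-log concentrations topping at 100 uM.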

HGF (gene 3082) = assay: LTEA_HepaRG_HGF: Life Technologies and Expression Analysis (LTEA) Assay for Hepatocyte Growth Facto (HGF) using HepaRG (AID 2283505)
Summary of the method: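 HGF transcript was quantified by TaqMan qRT-PCR against three housekeeping genes after 48 h treatment of HepaRG cells. Exposure ran in duplicate over eight half-log steps topping at 100 uM in 0.5% DMSO vehicle.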

[3] = read-out: Insulin Like Growth Factor 1 (IGF1), IGF1 (gene 3479); assay: LTEA_HepaRG_IGF1: Life Technologies and Expression Analysis (LTEA) Assay for Insulin Like Growth Factor 1 (IGF1) using HepaRG (AID 2283506)
Summary of the method: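 qRT-PCR readout of IGF1 mRNA, normalized to three housekeeping genes, after 48 h chemical exposure of HepaRG cells. Concentrations: 8-point half-log series, top 100 uM, 0.5% DMSO vehicle. Gain or loss fitted against DMSO baseline.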

[4] = read-out: Intercellular Adhesion Molecule 1 (ICAM1), ICAM1 (gene 3383); assay: LTEA_HepaRG_ICAM1: Life Technologies and Expression Analysis (LTEA) Assay for Intercellular Adhesion Molecule 1 (ICAM1) using HepaRG (AID 2283507)
Summary of the method: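 ICAM1 transcript levels measured by qRT-PCR, normalized to three housekeeping genes (ACTB, GAPDH, POLR2A), after 48 h chemical exposure of HepaRG cells. Duplicate eight-point half-log series from 100 uM in 0.5% DMSO; gain or loss fitted against vehicle.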

[5] = read-out: Insulin-like growth factor-binding protein 1 (IGFBP1), IGFBP1 (gene 3484); assay: LTEA_HepaRG_IGFBP1: Life Technologies and Expression Analysis (LTEA) Assay for Insulin-like growth factor-binding protein 1 (IGFBP1) using HepaRG (AID 2283508)
Summary of the method: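 Read-out is qRT-PCR transcript level normalized to three housekeeping genes, fitted in both directions against 0.5% DMSO. Differentiated HepaRG cells received eight half-log concentrations (top 100 uM) in duplicate for 48 h in serum-free induction medium.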

[6] = read-out: Interleukin 6 (IL6), IL6 (gene 3569); assay: LTEA_HepaRG_IL6: Life Technologies and Expression Analysis (LTEA) Assay for Interleukin 6 (IL6) using HepaRG (AID 2283509)
Summary of the method: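 Transcript levels, normalized to three housekeeping genes, were quantified by qRT-PCR after 48 h chemical treatment of HepaRG cells. Eight-point half-log series from 100 uM in 0.5% DMSO, duplicates. Fitted both directions against DMSO baseline.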

[7] = read-out: Interleukin 6 Receptor (IL6R), IL6R (gene 3570); assay: LTEA_HepaRG_IL6R: Life Technologies and Expression Analysis (LTEA) Assay for Interleukin 6 Receptor (IL6R) using HepaRG (AID 2283510);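 as to AC50: differentiated human HepaRG liver cells in serum-free induction medium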
Summary of the method: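 HepaRG, 48 h exposure, 8-pt half-log series, top 100 uM, 0.5% DMSO vehicle, duplicates. Read-out: TaqMan qRT-PCR of IL6R transcript, housekeeping-gene normalized. Gain or loss fitted relative to DMSO baseline.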

[8] = read-out: Potassium channel subfamily K member 1 (KCNK1), KCNK1 (gene 3775); assay: LTEA_HepaRG_KCNK1: Life Technologies and Expression Analysis (LTEA) Assay for Potassium channel subfamily K member 1 (KCNK1) using HepaRG (AID 2283511)
Summary of the method: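 KCNK1 transcript measured by TaqMan qRT-PCR against three housekeeping genes, after HepaRG cells were treated 48 h with eight half-log concentrations (top 100 uM, 0.5% DMSO). Curves fitted bidirectionally relative to vehicle.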

[9] = read-out: Keratin 19 (KRT19), KRT19 (gene 3880); assay: LTEA_HepaRG_KRT19: Life Technologies and Expression Analysis (LTEA) Assay for Keratin 19 (KRT19) using HepaRG (AID 2283512)
Summary of the method: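 KRT19 transcript measured by TaqMan qRT-PCR, referenced to three housekeeping genes, after HepaRG cells received test chemicals for 48 h. Eight half-log concentrations, top 100 uM, 0.5% DMSO vehicle; increases and decreases both fitted.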

Measured: AC50

Sequence of Hypoxia-inducible factor 1-alpha (Homo sapiens) (Q16665 whole entry, looked up): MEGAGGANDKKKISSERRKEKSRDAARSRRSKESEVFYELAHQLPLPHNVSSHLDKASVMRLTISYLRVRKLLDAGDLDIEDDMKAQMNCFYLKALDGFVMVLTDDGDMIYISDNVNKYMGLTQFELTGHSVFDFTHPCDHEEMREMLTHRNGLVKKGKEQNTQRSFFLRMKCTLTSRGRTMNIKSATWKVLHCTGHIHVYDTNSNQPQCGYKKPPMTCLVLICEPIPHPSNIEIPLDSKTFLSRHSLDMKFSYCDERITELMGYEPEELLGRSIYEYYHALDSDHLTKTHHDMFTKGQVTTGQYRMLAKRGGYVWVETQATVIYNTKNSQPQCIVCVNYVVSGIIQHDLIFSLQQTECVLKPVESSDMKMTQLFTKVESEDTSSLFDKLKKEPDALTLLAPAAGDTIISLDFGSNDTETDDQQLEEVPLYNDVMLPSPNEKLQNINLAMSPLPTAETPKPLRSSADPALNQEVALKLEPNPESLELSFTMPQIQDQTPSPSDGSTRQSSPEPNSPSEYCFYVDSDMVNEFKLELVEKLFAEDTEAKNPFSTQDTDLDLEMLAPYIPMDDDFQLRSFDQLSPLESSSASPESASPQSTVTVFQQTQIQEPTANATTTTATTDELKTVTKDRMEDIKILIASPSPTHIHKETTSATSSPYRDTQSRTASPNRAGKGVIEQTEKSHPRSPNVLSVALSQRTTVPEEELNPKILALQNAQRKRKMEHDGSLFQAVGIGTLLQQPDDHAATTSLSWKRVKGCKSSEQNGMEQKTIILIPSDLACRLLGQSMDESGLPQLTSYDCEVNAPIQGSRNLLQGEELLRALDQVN

CCCCN1C(=O)[C@@H]([C@H](O)C2CCCCC2)NC(=O)C12CCN(Cc1ccc(Oc3ccc(C(=O)O)cc3)cc1)CC2
active: [2] 5.05 µM | HGF (gene 3082) 9.25 µM | [3] 9.61 µM | [4] 2.32 µM | [5] 2.45 µM | [6] 2.99 µM | [7] 2.65 µM | [8] 0.391 µM
inactive: [1] | [9]

CCCCCCOC(=O)CC(CC(=O)OCCCCCC)(OC(=O)CCC)C(=O)OCCCCCC
not listed: [3]
inactive: all other assays above

OCC(CO)(CO)CO
inactive: all assays above

CCCCCCCCCCCCCCO
not listed: [2]
inactive: all other assays above

Cc1nc(-c2ccccn2)ncc1C(=O)Nn1cc(C)c2cc(F)ccc21
active: [1] 81 µM | HGF (gene 3082) 65.1 µM
not listed: [2]
inactive: all other assays above

OC[C@H]1O[C@@H]2O[C@H]3[C@H](O)[C@@H](O)[C@@H](O[C@H]4[C@H](O)[C@@H](O)[C@@H](O[C@H]5[C@H](O)[C@@H](O)[C@@H](O[C@H]6[C@H](O)[C@@H](O)[C@@H](O[C@H]7[C@H](O)[C@@H](O)[C@@H](O[C@H]1[C@H](O)[C@H]2O)O[C@@H]7CO)O[C@@H]6CO)O[C@@H]5CO)O[C@@H]4CO)O[C@@H]3CO
not listed: [2]
inactive: all other assays above

C[C@]12C=CC(=O)C=C1CC[C@H]1[C@@H]3C[C@@H](O)[C@](O)(C(=O)CO)[C@@]3(C)C[C@H](O)[C@@]12F
not listed: [3]
inactive: all other assays above

O=C(O)c1cccc(C[C@@H]2COc3ccc(OCc4nc5cc(F)ccc5s4)cc3[C@@H]2O)c1
active: [1] 81.3 µM | HGF (gene 3082) 50 µM | [7] 50 µM
not listed: [2]
inactive: all other assays above

CC[C@H](C)C(=O)O[C@H]1C[C@H](O)C=C2C=C[C@H](C)[C@H](CC[C@@H](O)C[C@@H](O)CC(=O)O)[C@H]21
inactive: all assays above

O=C(O)c1cccc(C(=O)O)c1
not listed: [2]
inactive: all other assays above

O=C1CN(N=Cc2ccc([N+](=O)[O-])o2)C(=O)N1
active: [2] 72 µM | [5] 33.4 µM | [9] 88.7 µM
not listed: HGF (gene 3082) | [3]
inactive: all other assays above

NC(=O)N1c2ccccc2C=Cc2ccccc21
not listed: [3]
inactive: all other assays above

CCOc1ccc2[nH]cc(C(=O)NCc3ccccc3)c(=O)c2n1
active: [3] 15.8 µM | [9] 12.1 µM
not listed: [2]
inactive: all other assays above

CCCCCCCC1CCC(=O)O1 (configuration not stated)
not listed: HGF (gene 3082) | [3]
inactive: all other assays above

CCc1cccc(CC)c1N
not listed: [3]
inactive: all other assays above

CC(=O)c1ccccc1
inactive: all assays above

CCCCCCCCCC
not listed: [3]
inactive: all other assays above

c1ccc2c(c1)-c1cccc3c1c-2cc1ccccc13
active: [2] 16.1 µM | HGF (gene 3082) 50 µM | [3] 16 µM | [5] 2.54 µM | [7] 11.1 µM | [9] 1.4 µM
inactive: [1] | [4] | [6] | [8]

CC(C)CC(C)O (configuration not stated)
inactive: all assays above

C=CN1CCCC1=O
not listed: [3]
inactive: all other assays above

O=C(O)c1ccc2c(c1)nc(C(=O)NC1CCN(C3CC3)CC1)n2Cc1cc(-c2ccc(Cl)s2)on1
not listed: [3]
inactive: all other assays above

CCCCOC(=O)c1ccccc1
inactive: all assays above

CCCOc1ccc(S(=O)(=O)N2CCN(CC)CC2)cc1-c1nc2c(CC)n(Cc3ccccn3)nc2c(=O)[nH]1
active: [3] 14.5 µM | [5] 68.3 µM
not listed: [2]
inactive: all other assays above

OCCOCCOCCO
not listed: [2]
inactive: all other assays above

O=S(=O)(O)c1ccc(N=Nc2c(O)ccc3cc(S(=O)(=O)O)ccc23)cc1
not listed: [3]
inactive: all other assays above

C[C@@H](Oc1ccc(CNC(=O)c2cccnc2Oc2ccc3c(c2)OCO3)c(F)c1)C(=O)O
active: [2] 25.8 µM
not listed: [3]
inactive: all other assays above

c1ccc2cc3ccccc3cc2c1
not listed: [3]
inactive: all other assays above

Cc1nccn1-c1ccc(Sc2cccc(C3(C(N)=O)CCOCC3)c2)cc1
inactive: [1] | [6] | [8]
active: [2] 11 µM | HGF (gene 3082) 20.6 µM | [4] 10.7 µM | [5] 9.01 µM | [7] 13.1 µM | [9] 6.52 µM

OCc1ccccc1
not listed: [2]
inactive: all other assays above

CCCCC(CC)C(=O)OCCOCCOCCOC(=O)C(CC)CCCC (configuration not stated)
not listed: [3]
inactive: all other assays above

NC(=O)N(O)[C@@H]1COc2cc(OCc3ccccc3)ccc21
not listed: [3]
inactive: all other assays above

OCCNCCO
active: [1] 50 µM | [2] 75 µM | [9] 50 µM
inactive: all other assays above

OC(Cn1cncn1)(Cn1cncn1)c1ccc(F)cc1F
not listed: [2]
inactive: all other assays above

CC(C)CCCCCCOC(=O)C1CCCCC1C(=O)OCCCCCCC(C)C (configuration not stated)
not listed: [2]
inactive: all other assays above

COc1cc(C(C)C)c2c(c1)S(=O)(=O)N(COc1cc(=O)n3cccc(OCCN4CCCCC4)c3n1)C2=O
inactive: [1] | [4] | [5] | [8]
active: HGF (gene 3082) 12.5 µM | [6] 12.5 µM | [7] 12.5 µM | [9] 12.5 µM

c1ccc2ncccc2c1
active: [1] 50 µM
not listed: [2]
inactive: all other assays above

O=c1[nH]cnc2c1ncn2[C@H]1CC[C@@H](CO)O1
not listed: [2] | [3]
inactive: all other assays above

CCCCCCCC/C=C\CCCCCCCC(=O)OC[C@@H](O)[C@H]1OC[C@H](O)[C@H]1O
not listed: [2] | [3]
inactive: all other assays above

CCN(CC)C(=S)SSC(=S)N(CC)CC
not listed: [1] | HGF (gene 3082) | [3]
inactive: all other assays above

CCCCCOC(C)=O
not listed: [2] | [3]
inactive: all other assays above

CCOC(N)=O
not listed: [2] | [3]
inactive: all other assays above

Nc1ccn([C@@H]2O[C@H](CO)[C@@H](O)[C@@H]2O)c(=O)n1
not listed: [2]
inactive: all other assays above
